Inconclusive results are not listed. A number with no mark means an inactive call. Activity calls are given as the source filed them. Calls come from the whole dose curve; as a rule, active = well fitted curve in the direction sought with a large enough effect; inconclusive = small, poorly fitted or top-dose-only effect, or another doubt; inactive = no such curve, though single readings can be large; an effect the other way counts as inactive or inconclusive.
biological target: Rap guanine nucleotide exchange factor 4 (Homo sapiens) (UniProt Q8WZA2); assay: Confirmatory qHTS for agonist of cAMP-regulated guanine nucleotide exchange factor 4 (EPAC2) (AID 1645884); details: EPAC2 GEF activity, Rap1B-BODIPY-GDP fluorescence; series mostly up to 154 µM; activation: at the top concentration;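 note: nucleotide exchange releases bodipy-GDP from Rap1 and this lowers its fluorescence; nearly all actives have a fitted effect of over 65% in size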
% is set by controls: 0 for no effect and ±100 for the full control effect.

Chain of Rap guanine nucleotide exchange factor 4 (Homo sapiens) (Q8WZA2 whole entry, looked up): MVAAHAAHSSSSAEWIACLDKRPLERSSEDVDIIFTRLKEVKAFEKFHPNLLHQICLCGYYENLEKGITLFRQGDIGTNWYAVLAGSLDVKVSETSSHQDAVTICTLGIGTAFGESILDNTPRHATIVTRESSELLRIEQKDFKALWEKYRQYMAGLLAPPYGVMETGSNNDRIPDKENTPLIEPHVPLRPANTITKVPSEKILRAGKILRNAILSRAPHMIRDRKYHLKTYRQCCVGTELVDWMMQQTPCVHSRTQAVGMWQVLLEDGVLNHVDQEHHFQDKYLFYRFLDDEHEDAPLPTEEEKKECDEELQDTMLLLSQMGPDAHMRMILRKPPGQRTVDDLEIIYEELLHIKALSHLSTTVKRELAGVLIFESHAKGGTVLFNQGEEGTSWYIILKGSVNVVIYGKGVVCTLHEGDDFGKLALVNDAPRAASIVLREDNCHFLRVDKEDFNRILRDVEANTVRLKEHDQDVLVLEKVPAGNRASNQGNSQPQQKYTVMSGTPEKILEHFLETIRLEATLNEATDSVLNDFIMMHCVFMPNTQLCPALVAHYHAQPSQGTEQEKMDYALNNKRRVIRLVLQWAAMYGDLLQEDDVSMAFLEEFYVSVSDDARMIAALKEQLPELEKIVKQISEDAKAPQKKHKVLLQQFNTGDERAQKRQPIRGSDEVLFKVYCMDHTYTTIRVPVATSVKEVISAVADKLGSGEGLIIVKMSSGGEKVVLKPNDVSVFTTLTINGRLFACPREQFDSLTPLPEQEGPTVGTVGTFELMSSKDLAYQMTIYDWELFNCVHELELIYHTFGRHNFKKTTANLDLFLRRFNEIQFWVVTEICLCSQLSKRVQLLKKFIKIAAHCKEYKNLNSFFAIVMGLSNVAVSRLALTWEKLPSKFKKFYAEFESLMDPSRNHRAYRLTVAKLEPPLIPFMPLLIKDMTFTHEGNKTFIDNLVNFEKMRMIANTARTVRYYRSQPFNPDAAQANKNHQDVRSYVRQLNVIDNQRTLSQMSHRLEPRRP

Going from `CCCCNC(=O)c1c(N)n(CCCOC)c2nc3ccccc3nc12` to `COC(=O)c1cn(C(=O)c2cccc3ccccc23)c2ccccc12`, the “activation” value rises from -11.9% to 12.7%.

First: COC(=O)c1cn(Cc2ccc(F)cc2)c2ccccc12
Second: CCOC(=O)[C@]12Cc3ccsc3[C@H]1N(Cc1ccccc1)C(=O)c1ccccc12
The “activation” value of the first is higher: 21.3% for the first, 16.9% for the second.

Going from `O=c1[nH]c(O)c(C=Nc2ccccc2Sc2ccccc2)c(=O)[nH]1` to `CCOC(=O)[C@]12Cc3cc(C)ccc3[C@H]1N(Cc1ccccc1)C(=O)c1ccccc12`, the “activation” value falls from 9.66% to 0%.

Compared with `CCOC(=O)[C@]12Cc3ccccc3[C@H]1N(C1CCCCC1)C(=O)c1cc(OC)ccc12`, `CCOC(=O)[C@]12Cc3ccc(C)cc3[C@H]1N(C1CCCCC1)C(=O)c1cc(OC)ccc12` is lower in “activation” value: 9.79% for the first, -2.89% for the second.

Going from `CCN1C(=O)C(=C/C=C/c2ccco2)C(=O)N(CC)C1=S` to `COc1ccc(CN2C(=O)NC(=O)/C(=C/c3ccc([N+](=O)[O-])s3)C2=O)cc1`, the “activation” value falls from 0% to -14.5%.

First: CCOC(=O)[C@]12Cc3cc(OC)ccc3[C@H]1N(Cc1ccccc1)C(=O)c1cc(F)c(F)cc12
Second: Cc1c(NS(=O)(=O)c2ccccc2)ccc([N+](=O)[O-])c1Cl
The “activation” value of the first is higher: 0.399% for the first, -15.5% for the second.

In the case of `CCOC(=O)[C@]12Cc3cc(C)ccc3[C@H]1N(C1CCCCC1)C(=O)c1ccccc12`, the activation is reported as 4.83% [at 17.1 µM, percent relative to cAMP agonist control].
In the case of `Nc1c(C(=O)Nc2ccc(Br)cc2F)sc2nc3c(cc12)N1CCC3CC1`, the “activation” value is reported as 0.502% [at 83.8 µM, percent relative to cAMP agonist control].
With `O=C1NC(=O)N(Cc2ccccc2)C(=O)/C1=C/C=C/c1ccco1` the activation was 4.26% [at 17.1 µM, percent relative to cAMP agonist control].

biological target: Rap guanine nucleotide exchange factor 4 (Homo sapiens) (UniProt Q8WZA2); assay: Confirmatory qHTS for antagonist of cAMP-regulated guanine nucleotide exchange factor 4 (EPAC2) (AID 1645885); details: EPAC2 Rap1B-BODIPY-GDP exchange fluorescence, biochemical; series mostly up to 114 µM; activity change, negative = inhibition: at the top concentration; note: nearly all actives have a fitted effect of over 25% in size

Compared with `COC(=O)c1cn(Cc2ccc(F)cc2)c2ccccc12`, `COC(=O)c1cn(C(=O)c2cccc3ccccc23)c2ccccc12` is lower in “activity change, negative = inhibition” value: 0.182% for the first, -33.9% for the second.

Compared with `O=c1[nH]c(O)c(C=Nc2ccccc2Sc2ccccc2)c(=O)[nH]1`, `CCOC(=O)[C@]12Cc3ccccc3[C@H]1N(C1CCCCC1)C(=O)c1cc(OC)ccc12` is higher in “activity change, negative = inhibition” value: -20.7% for the first, 57.1% for the second.

For `CCN1C(=O)C(=C/C=C/c2ccco2)C(=O)N(CC)C1=S`, the “activity change, negative = inhibition” value was 11.2%.

First: CCOC(=O)[C@]12Cc3cc(C)ccc3[C@H]1N(C1CCCCC1)C(=O)c1ccccc12
Second: O=C1NC(=O)N(Cc2ccccc2)C(=O)/C1=C/C=C/c1ccco1
The activity change, negative = inhibition of the first is lower: -27.9% [at 12.7 µM] for the first, -1.14% [at 12.7 µM] for the second.

`Nc1c(C(=O)Nc2ccc(Br)cc2F)sc2nc3c(cc12)N1CCC3CC1` showed an activity change, negative = inhibition of -17.9% [at 12.7 µM].

In the case of `CCOC(=O)[C@]12Cc3cc(OC)ccc3[C@H]1N(Cc1ccccc1)C(=O)c1cc(F)c(F)cc12`, the “outcome” value is reported as “inactive; activator; fitted 37.933 uM”.
With `Cc1c(NS(=O)(=O)c2ccccc2)ccc([N+](=O)[O-])c1Cl` the “outcome” value was “inactive; activator; fitted 2.6855 uM”.
`CCOC(=O)[C@]12Cc3ccc(C)cc3[C@H]1N(C1CCCCC1)C(=O)c1cc(OC)ccc12` was tested, and the “outcome” value was “inactive”.
With `CCOC(=O)[C@]12Cc3cc(C)ccc3[C@H]1N(Cc1ccccc1)C(=O)c1ccccc12` the “outcome” value was “inactive”.

— PubChem BioAssay (NCATS)
